Source: PubChem (National Center for Advancing Translational Sciences (NCATS))
Rows were chosen to be rich in hits. Some 0.87% of all compounds tested hit in one or more screens of this group.
TDP1 inh: inhibitors of human tyrosyl-DNA phosphodiesterase TDP1; 350,000 tested, 0.28% active; Potency, µM (highest dose often 130 µM), inactives show at the top dose activity change, negative = inhibition, usual class: inhibitors; recombinant TDP1, AlphaScreen DNA substrate cleavage; AID 485290; also: nearly all actives have a fitted effect of over 40% in size
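Recombinant E. coli-expressed Tdp1 (1 nM) preincubated with compound 15 min at RT, then 5'-biotin/3'-phosphotyrosine-FITC DNA substrate (15 nM) added for 5 min. AlphaScreen beads (10 ug/ml) added, 10 min RT; tyrosine-FITC cleavage read as signal loss.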
BLM helicase inh: Bloom syndrome helicase (human) inhibition; P54132; recombinant BLM DNA unwinding, fluorescence dequenching; Potency, µM (doses to about 56.1 µM), for inactives: top-dose activity change, negative = inhibition, usual class: inhibitors; 350,000 tested, 0.2% active; AID 2528;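 also: plate controls were vehicle for no effect and no enzyme for full effect; nearly all actives have a fitted effect of over 35% in size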
APE1 inh: inhibitors of human APE1 endonuclease; P27695; recombinant APE1, TAMRA/BHQ-2 abasic DNA cleavage fluorescence; Potency, µM (doses to about 65.8 µM), for inactives: top-dose activity change, negative = inhibition, most hits filed as inhibitors; 350,000 tested, 0.35% active; AID 2517;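 also: plate controls were vehicle for no effect and reference inhibitor for full effect; nearly all actives have a fitted effect of over 55% in size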
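Kinetic fluorescence read (525 ex/598 em nm, three reads 60 s apart) of AP-site incision; signal = third minus first read. Enzyme 0.75 nM, dual-labelled THF duplex 50 nM, compound preincubation 15 min RT.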
GCN5L2 inh: GCN5L2 (KAT2A) acetyltransferase inhibition; Q92830; Potency, µM (top dose mostly 58.9 µM), inactives show at the top dose activity change, negative = inhibition, hits mostly inhibitors; 390,000 tested, 0.21% active; GCN5L2 HAT assay, ThioGlo1 CoA-SH fluorescence
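GCN5L2 (20nM final) in 50mM HEPES, 0.1mM EDTA pH 7.5, 0.01% Tween-20 was preincubated 15 min at room temperature with compound, then given ThioGlo1 (50uM), H3(1-25) peptide (75uM) and acetyl-CoA (70uM); CoA-thiol fluorescence (Ex340/Em540) was read at 0 and 20 min.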
RECQ1 inh-1: blocks DNA unwinding by human RECQ1. RECQ1 DNA unwinding, red fluorescence kinetic read. Potency, µM (doses to about 57.3 µM), for the others: at the highest dose activity, negative = inhibition, actives largely listed as inhibitors. 240,000 tested, 0.54% active. AID 2549;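 also: plate controls were vehicle for no effect and no enzyme for full effect; nearly all actives have a fitted effect of over 30% in size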
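50 nM RECQ1T1 preincubated 15 min with compound in Tris pH 8.0 buffer with MgCl2, DTT, Tween-20 and 2.5 ug/ml poly(dI-dC); started with 200 nM TAMRA/BHQ-2 forked duplex and 2 mM ATP. Unwinding read as fluorescence (525/598 nm), two reads 2 h apart.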
RECQ1 conf: confirmation of human RECQ1 helicase inhibitors | shares compounds with RECQ1 inh-1 | RECQ1 helicase DNA unwinding, fluorescence | Potency, µM (series often up to 229 µM), inactives show at the highest dose activity change, negative = inhibition, usual class: inhibitors | 610 tested, 28% active | AID 2708; also: nearly all actives have a fitted effect of over 45% in size
RECQ1 ADP FP: ADP displacement flagged in RECQ1 inhibitor counter-screen. shares compounds with RECQ1 inh-1. ADP fluorescence polarization displacement counterscreen. Potency, µM (doses to about 228 µM), for inactives: top-dose activity change, negative = inhibition, hits mostly inhibitors. 530 tested, 27% active; also: nearly all actives have a fitted effect of over 45% in size
RECQ1 inh-2: confirmation of human RECQ1 helicase inhibitors. shares compounds with RECQ1 inh-1. recombinant RECQ1 DNA unwinding, red fluorescence. Potency, µM (series often up to 119 µM), inactives show at the top dose activity, negative = inhibition, most hits filed as inhibitors. 1,100 tested, 15% active. AID 504841; also: nearly all actives have a fitted effect of over 50% in size
Numbers without * were called inactive; [ ] = dose if it differs, or a comment. Calls follow the shape of the dose curve; as a rule, active = well fitted curve in the direction sought with a large enough effect; inconclusive = small, poorly fitted or top-dose-only effect, or another doubt; inactive = no such curve, though single readings can be large; an effect the other way counts as inactive or inconclusive. Unless noted, % is scaled to controls: 0 for no effect and ±100 for the full control effect; potency is read from the fitted curve at half-maximal effect.

Results for O=C(/C=C/c1ccc(O)c(O)c1)O[C@@H](C(=O)O)[C@@H](OC(=O)/C=C/c1ccc(O)c(O)c1)C(=O)O ?
APE1 inh: inconclusive; RECQ1 inh-1: 1%

Results for COc1ccc(-n2c(SCC(=O)Nc3nc(C)cs3)nnc2-c2ccoc2C)cc1 ?
TDP1 inh: 3%; BLM helicase inh: 2%; APE1 inh: -1%; GCN5L2 inh: -5%; RECQ1 inh-1: -18%; RECQ1 conf: -6%; RECQ1 ADP FP: 9%

What do the screens show for `CN(C(=O)C1=CC(c2ccc3c(c2)OCO3)=NS(=O)(=O)N1C)c1ccccc1`?
TDP1 inh: 11%; BLM helicase inh: -3%; GCN5L2 inh: -6%

What do the screens show for `Cc1cc(C(=O)COC(=O)c2ccco2)c(C)n1Cc1ccco1`?
TDP1 inh: -14%; BLM helicase inh: -13%; APE1 inh: inconclusive; GCN5L2 inh: -6%; RECQ1 inh-1: -14%

What do the screens show for `CC1CC(C)CN(S(=O)(=O)c2ccc3c(c2)CCN3C(=O)CCC(=O)O)C1` (configuration not stated)?
TDP1 inh: 1%; BLM helicase inh: 2%; APE1 inh: -7%; GCN5L2 inh: -5%

How did COC(=O)C/C=C\[C@@H](C)[C@@H](/C=N\OCC[C@@H]1C=C[C@H](OC(C)=O)[C@H](COC(C)=O)O1)OC do in these assays?
TDP1 inh: 6%[21 µM]; BLM helicase inh: 3%[12.4 µM]; APE1 inh: 19%[12.4 µM]; RECQ1 inh-1: -4%[11.5 µM]

Results for Nn1cnnc1N/N=C\c1ccc(-c2ccccc2[N+](=O)[O-])o1 ?
TDP1 inh: 7%; BLM helicase inh: 0%; APE1 inh: 7%; GCN5L2 inh: -9%; RECQ1 inh-1: 4.5µM*; RECQ1 conf: 6%[114 µM]

What do the screens show for `COc1ccccc1NC(=O)C(OC(=O)CNC(=O)c1ccccc1)c1ccccc1` (configuration not stated)?
TDP1 inh: 0%

What do the screens show for `O=C1NC(=S)S/C1=C\c1ccc(SCc2ccco2)o1`?
BLM helicase inh: inconclusive; APE1 inh: 1.8µM*; GCN5L2 inh: 14µM*; RECQ1 inh-1: 5µM*; RECQ1 conf: 40µM*

How did O=C(Nc1cccnc1Cl)c1cc(-c2ccc(Cl)cc2)on1 do in these assays?
TDP1 inh: 7%; BLM helicase inh: -1%; APE1 inh: 50%; GCN5L2 inh: -4%

What do the screens show for `CCCCOC(=O)CSC1=C(C#N)C(c2ccccc2OC)C(C#N)C(=O)N1` (configuration not stated)?
TDP1 inh: 10%; BLM helicase inh: -5%; APE1 inh: -4%; GCN5L2 inh: -24%; RECQ1 inh-1: 14µM*; RECQ1 inh-2: inconclusive

How did Cc1cc2c(c(=O)o1)C(c1ccc([N+](=O)[O-])o1)C(C#N)=C(N)O2 (configuration not stated) do in these assays?
BLM helicase inh: -1%; APE1 inh: 8.9µM*; GCN5L2 inh: -2%; RECQ1 inh-1: 22µM*; RECQ1 inh-2: -19%

What do the screens show for `COc1cc(/C=C(\C#N)c2nc3ccccc3[nH]2)cc(OC)c1O`?
TDP1 inh: 5%; BLM helicase inh: -26%; APE1 inh: inconclusive; GCN5L2 inh: -3%; RECQ1 inh-1: inconclusive; RECQ1 inh-2: 56µM*

What do the screens show for `Cn1nnc(NC(=O)c2ccc(C(C)(C)C)cc2)n1`?
TDP1 inh: 6%; BLM helicase inh: 0%; APE1 inh: 12%; GCN5L2 inh: 0%; RECQ1 inh-1: 20µM*; RECQ1 inh-2: -7%

Results for O=C(CSc1nnnn1-c1ccc(F)cc1)c1ccc(O)c(O)c1 ?
TDP1 inh: 8%; BLM helicase inh: -1%; APE1 inh: 6%; GCN5L2 inh: -6%; RECQ1 inh-1: 5µM*; RECQ1 conf: -10%[114 µM]; RECQ1 ADP FP: 5%[91.9 µM]; RECQ1 inh-2: inconclusive

What do the screens show for `N=C1/C(=C/c2cccn2-c2ccc([N+](=O)[O-])cc2)C(=O)N=C2SC=CN12`?
TDP1 inh: 0%; BLM helicase inh: -16%; APE1 inh: 3%; GCN5L2 inh: 1%; RECQ1 inh-1: -4%

What do the screens show for `COc1ccc(-c2cc(C(=O)Nc3c(C)nn(Cc4ccc(F)cc4)c3C)no2)cc1OC`?
TDP1 inh: 2%; BLM helicase inh: -4%; GCN5L2 inh: 2%

How did CC(C)(C)C(=O)Nc1ccc2nc(SCC(=O)N3CCCC3)sc2c1 do in these assays?
TDP1 inh: 4%; BLM helicase inh: -2%; GCN5L2 inh: 0%

How did CCOC(=O)N1CCN(/[N+]([O-])=N/Oc2ccc([N+](=O)[O-])cc2[N+](=O)[O-])C(C)C1 (configuration not stated) do in these assays?
TDP1 inh: 4%; BLM helicase inh: -7%; APE1 inh: -3%; RECQ1 inh-1: -11%

How did O=C(O)CC(SCC(=O)NC1CCCc2ccccc21)C(=O)O (configuration not stated) do in these assays?
TDP1 inh: 6%; BLM helicase inh: 1%; APE1 inh: -2%; GCN5L2 inh: 0%; RECQ1 inh-1: 7%; RECQ1 conf: 1%; RECQ1 ADP FP: 6%

What do the screens show for `CCCCn1c(Cl)nc2c1c(=O)n(C)c(=O)n2C`?
TDP1 inh: -1%; BLM helicase inh: 1%; APE1 inh: -3%; GCN5L2 inh: 2%; RECQ1 inh-1: inconclusive; RECQ1 inh-2: -8%

How did Cc1ccc(OCC(O)Cn2c3ccccc3c3ccccc32)cc1 (configuration not stated) do in these assays?
TDP1 inh: -8%; BLM helicase inh: -10%; APE1 inh: -4%; GCN5L2 inh: 1%; RECQ1 inh-1: inconclusive; RECQ1 inh-2: -48%

How did O=C(COC(=O)c1c2c(nc3ccccc13)/C(=C\c1cccs1)CCC2)Nc1ccccc1 do in these assays?
TDP1 inh: 2%; BLM helicase inh: -10%; APE1 inh: -4%; GCN5L2 inh: -11%; RECQ1 inh-1: -18%

How did COC(=O)CSc1nnc(CNc2ccc(Cl)cc2)n1Cc1ccccc1 do in these assays?
TDP1 inh: 2%; BLM helicase inh: -2%; APE1 inh: 10%; GCN5L2 inh: -4%; RECQ1 inh-1: 0%

How did C=CCNC(=O)c1onc(CSc2cccc(OC)c2)c1C(=O)O do in these assays?
TDP1 inh: 5%; BLM helicase inh: 1%; APE1 inh: 1%; GCN5L2 inh: -14%; RECQ1 inh-1: -6%; RECQ1 conf: 6%; RECQ1 ADP FP: inconclusive
